In the supplement of paper PMC13380429:

System: Vero E6 infected with SARS-CoV-2
Test: inhibition of SARS-CoV-2 cytopathic effect; higher = more antiviral protection, active = above 15
Details: 48 h

Measured: inhibition of SARS-CoV-2 cytopathic effect

N#C/C(=C\c1ccc(O)c(O)c1)C(=O)NCc1ccccc1
inactive: 1 nM 5.06% | 8.33 nM 3.47% | 100 nM 7.47% | 833.33 nM 0.08% | 10000 nM 5.05%

CC[C@H](C)C(=O)O[C@H]1C[C@@H](C)C=C2C=C[C@H](C)[C@H](CC[C@@H]3C[C@@H](O)CC(=O)O3)[C@H]21 [lovastatin]
inactive: 1 nM -0.49% | 8.33 nM 4.16% | 100 nM 1.14% | 833.33 nM 1.16% | 10000 nM 0.82%

Cc1cccn2c(=O)c(/C=C(\C#N)c3nc4ccccc4s3)c(Oc3ccc(F)cc3)nc12
inactive: 1 nM -2.85% | 8.33 nM 0.91% | 100 nM -1.07% | 833.33 nM -1.93% | 10000 nM -0.23%

Oc1cc2c(cc1O)[C@H]1c3ccccc3CN[C@@H]1CC2 (racemic) [dihydrexidine]
inactive: 1 nM -2.37% | 8.33 nM -1.57% | 100 nM 0.62% | 833.33 nM -2.04% | 10000 nM 2.92%

CC(=O)OCC(CCn1cnc2cnc(N)nc21)COC(C)=O [famciclovir]
inactive: 1 nM -0.42% | 8.33 nM -2.15% | 100 nM -3.04% | 833.33 nM -0.25% | 10000 nM -2.48%

Cc1ncc(OC[C@@]2(c3cccc(F)c3)C[C@H]2C(=O)Nc2ccc(F)cn2)c(C)n1 [lemborexant]
inactive: 1 nM -1.6% | 8.33 nM -1.02% | 100 nM -1.75% | 833.33 nM -4.61% | 10000 nM -1.06%

CC1/C=C/C=C/C=C/C=C/C=C/C=C/C=C/C(OC2O[C@H](C)[C@@H](O)[C@H](N)[C@@H]2O)CC(O)C(C(=O)O)C(O)CC(=O)CC(O)CC(O)CC(O)CC(=O)CCCC(=O)CC(=O)OC1C(C)CC(C)C(O)CC(=O)c1ccc(N)cc1 (stereo not given in full) [candicidin]
inactive: 1 nM -0.52% | 8.33 nM 4.78% | 100 nM 3.57% | 833.33 nM 4.79% | 10000 nM -2.56%
